Experimental findings from PubChem BioAssay (NCI) are described below.

Test systems include MOLT-4 leukemia; SR leukemia; RPMI-8226 leukemia; OVCAR-8 ovarian; OVCAR-5 ovarian; OVCAR-4 ovarian; SK-OV-3 ovarian; IGROV1 ovarian; OVCAR-3 ovarian; HS 578T breast; NCI/ADR-RES ovarian; T-47D breast; BT-549 breast; MDA-MB-435 melanoma; SW-620 colon; MCF7 breast; HCT-116 colon; HCC-2998 colon; KM12 colon.
Test in all cases: NCI-60 one-dose screen, 48 h (100 = growth as untreated, 0 = no growth, -100 = all killed)
Conditions in all cases: 10 µM unless noted

The panel holds about 83,000 compounds, 20% with a hit somewhere; the sample as a whole holds those more often.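 Interpretation: 100, growth as untreated; towards 0, rising growth inhibition; 0, no net growth; 0 to -100, cell death. Compounds scoring below 10 were considered active.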 A number with no mark means an inactive call. Calls of active or inactive are those of the source.

For the compound `N#CC(N)c1ccccc1` (configuration not stated), the growth with MOLT-4 leukemia is 108%; with SR leukemia, 101%; in the assay on RPMI-8226 leukemia, 99%; with OVCAR-8 ovarian, 106%; with OVCAR-5 ovarian, 101%; in the assay on OVCAR-4 ovarian, 110%. Besides, the growth with SK-OV-3 ovarian was 115%; in the assay on IGROV1 ovarian, 115%; with OVCAR-3 ovarian, 106%; in the assay on HS 578T breast, 98.5%; with NCI/ADR-RES ovarian it was 108%; in the assay with T-47D breast, 114%. In addition, the growth in the assay on BT-549 breast is 96.3%; in the assay with MDA-MB-435 melanoma it was 98.3%; in the assay with SW-620 colon, 103%; in the assay with MCF7 breast, 111%; in the assay with HCT-116 colon, 96.4%; with HCC-2998 colon, 113%. In the assay on KM12 colon, the growth was 103%.

As to `N#CC(C#N)=C(C#N)C#N`, the growth with MOLT-4 leukemia was 102%; in the assay with SR leukemia it was 105%; in the assay on RPMI-8226 leukemia it was 101%; with OVCAR-8 ovarian it was 96%; in the assay with OVCAR-5 ovarian it was 101%; with OVCAR-4 ovarian it was 104%. In addition, the growth in the assay with SK-OV-3 ovarian was 109%; in the assay with IGROV1 ovarian, 108%; with OVCAR-3 ovarian, 107%; in the assay on HS 578T breast, 103%; in the assay with NCI/ADR-RES ovarian it was 110%; in the assay with T-47D breast it was 95.8%. Also, the growth is 104% in the assay on BT-549 breast; 107% in the assay on MDA-MB-435 melanoma; 104% in the assay on SW-620 colon; 98.1% with MCF7 breast; 102% in the assay on HCT-116 colon; 110% in the assay on HCC-2998 colon. The growth in the assay on KM12 colon was 108%.

As for `COc1cc2c(cc1OC)[C@@H]1C(=O)c3ccc4c(c3O[C@@H]1CO2)C[C@H](C(C)C)O4`, the growth in the assay with MOLT-4 leukemia was 37%; with SR leukemia it was 9.36% (active); in the assay with RPMI-8226 leukemia, -9.79% (active); in the assay on OVCAR-8 ovarian it was 54.7%; with OVCAR-5 ovarian, 93.7%; in the assay on OVCAR-4 ovarian, 42.3%. The growth with SK-OV-3 ovarian was 75.9%; with IGROV1 ovarian, 81.6%; with OVCAR-3 ovarian it was 83.1%; in the assay on HS 578T breast, 115%; in the assay on NCI/ADR-RES ovarian, 34.9%; in the assay on T-47D breast it was 33.2%. For the same compound, the growth is 44.8% in the assay on BT-549 breast; 51.4% in the assay on MDA-MB-435 melanoma; 84.7% in the assay on SW-620 colon; 46.3% in the assay on MCF7 breast; 39.4% in the assay on HCT-116 colon; 76.1% with HCC-2998 colon. The growth in the assay with KM12 colon was 65.6%.

As to `O=[N+]([O-])c1ccc(OCc2ccc(S(=O)(=O)F)c(Cl)c2)c(Cl)c1`, the growth in the assay with MOLT-4 leukemia was 68.2%; with SR leukemia, 87.5%; in the assay with RPMI-8226 leukemia, 97.8%; with OVCAR-8 ovarian, 105%; in the assay on OVCAR-5 ovarian, 99%; in the assay on OVCAR-4 ovarian, 102%. Also, the growth in the assay with SK-OV-3 ovarian was 107%; with IGROV1 ovarian, 100%; in the assay with OVCAR-3 ovarian it was 112%; with HS 578T breast, 95.4%; in the assay with NCI/ADR-RES ovarian, 102%; in the assay on T-47D breast, 97%. The growth was 91.6% in the assay on BT-549 breast; 113% with MDA-MB-435 melanoma; 98.8% in the assay on SW-620 colon; 92.8% in the assay on MCF7 breast; 90.1% with HCT-116 colon; 105% with HCC-2998 colon. Further, the growth with KM12 colon is 113%.

For the compound `CN1CCN(c2ccc(Cl)cc2)CC1`, the growth in the assay with MOLT-4 leukemia was 75.6%; in the assay on SR leukemia, 56.2%; with RPMI-8226 leukemia, 110%; in the assay on OVCAR-8 ovarian, 72.5%; in the assay with OVCAR-5 ovarian it was 80.5%; with OVCAR-4 ovarian, 98.6%. The growth in the assay with SK-OV-3 ovarian is 103%; in the assay on IGROV1 ovarian it was 68%; in the assay on OVCAR-3 ovarian, 125%; with HS 578T breast it was 101%; with NCI/ADR-RES ovarian, 70.1%; with T-47D breast, 90%. In addition, the growth in the assay with BT-549 breast is 83.2%; in the assay with MDA-MB-435 melanoma, 97.8%; in the assay on SW-620 colon it was 46.5%; in the assay on MCF7 breast, 62.6%; with HCT-116 colon it was 31.4%; with HCC-2998 colon, 105%. In the assay with KM12 colon, the growth is 100%.

Take `C=CC[PH+](c1ccccc1)c1ccccc1.C=CC[PH+](c1ccccc1)c1ccccc1.[Pt+2].[S-]c1ncccn1.[S-]c1ncccn1`: the growth in the assay with MOLT-4 leukemia is 7.91% (active); with SR leukemia, 13.5%; in the assay with RPMI-8226 leukemia, 0.618% (active); in the assay on OVCAR-8 ovarian it was 1.96% (active); in the assay on OVCAR-5 ovarian it was 14.3%; with OVCAR-4 ovarian, 17.6%. Besides, the growth with SK-OV-3 ovarian was 96.3%; with IGROV1 ovarian, 16.3%; with OVCAR-3 ovarian it was -24.5% (active); with HS 578T breast, 61.6%; in the assay on NCI/ADR-RES ovarian it was 39.6%; in the assay with T-47D breast, 2% (active). Further, the growth is 64% in the assay with BT-549 breast; -48.1% (active) in the assay with MDA-MB-435 melanoma; -4.87% (active) in the assay with SW-620 colon; 17.2% in the assay on MCF7 breast; -43.8% (active) in the assay with HCT-116 colon; 97.5% in the assay with HCC-2998 colon. In the assay on KM12 colon, the growth is 76.7%.

For the compound `O=C(Cc1ccccc1)c1ccccc1`, the growth was 107% in the assay on MOLT-4 leukemia; 100% with SR leukemia; 85.4% in the assay on RPMI-8226 leukemia; 108% in the assay with OVCAR-8 ovarian; 108% in the assay on OVCAR-5 ovarian; 99.3% with OVCAR-4 ovarian. For the same compound, the growth with SK-OV-3 ovarian is 113%; with IGROV1 ovarian, 110%; in the assay with OVCAR-3 ovarian, 106%; with HS 578T breast, 90.3%; in the assay with NCI/ADR-RES ovarian it was 105%; in the assay on T-47D breast it was 100%. The growth was 100% in the assay on BT-549 breast; 102% in the assay on MDA-MB-435 melanoma; 96.6% in the assay on SW-620 colon; 92% in the assay with MCF7 breast; 101% in the assay on HCT-116 colon; 114% in the assay with HCC-2998 colon. Further, the growth with KM12 colon is 99.8%.

With `CCC(=O)C(CC(C)N1CCCCCC1)(c1ccccc1)c1ccccc1` (configuration not stated), the growth was 93.9% in the assay on MOLT-4 leukemia; 102% with SR leukemia; 99.3% with RPMI-8226 leukemia; 97% in the assay with OVCAR-8 ovarian; 89.1% in the assay on OVCAR-5 ovarian; 84.2% with OVCAR-4 ovarian. Besides, the growth in the assay on SK-OV-3 ovarian was 93.6%; with IGROV1 ovarian it was 78.6%; in the assay on OVCAR-3 ovarian, 96.5%; in the assay on HS 578T breast it was 96.7%; in the assay with NCI/ADR-RES ovarian, 102%; in the assay with T-47D breast, 95.3%. Also, the growth is 97.4% in the assay on BT-549 breast; 98.3% in the assay on MDA-MB-435 melanoma; 99.1% with SW-620 colon; 81.8% with MCF7 breast; 72.1% in the assay with HCT-116 colon; 97.7% with HCC-2998 colon. For the same compound, the growth in the assay with KM12 colon was 107%.
